Consider 36 molecules from the supplement of paper PMC8007513.

Counter-ions that a name gives are not always drawn. ± gives the standard error. In all, about 1,300 compounds went through this assay and about 130 (10%) showed an effect of 50% or more. Shown is part of a subset that was picked to be rich in strong results.

For the test, the system named is Trichoderma virens ATCC 9645. Kind of test: growth yield (OD600) with compound + IPBC relative to untreated control; higher = less growth inhibition. The settings on record: compound concentration: 100 uM, IPBC concentration: 200 ng/ml. In outline: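 Library compounds (100 μM final), with or without a co-applied biocide (200 ng ml^−1), were added to 100 μl aliquots of Trichoderma virens ATCC 9645 spores at 15,000 spores ml^−1 in potato dextrose broth. Cultures were grown at 30 °C in 96-well plates, and OD600 was measured at 40 h and 72 h. Each growth value is a mean of duplicate screens, expressed relative to the control with neither agent.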

In the case of `CCCNC(C)(C)COC(=O)c1ccccc1` [Meprylcaine hydrochloride] + CCCCNC(=O)OCC#CI [3-iodo-2-propynyl butylcarbamate (IPBC)], the growth yield reads like this: (40 h) 87.7 ± 7.6%; (72 h) 91.8 ± 5.1%.

With `Nc1nc(O)c2ncn(CCC(CO)CO)c2n1` [Penciclovir] + CCCCNC(=O)OCC#CI [3-iodo-2-propynyl butylcarbamate (IPBC)], the growth yield is, setting by setting: (40 h) 82.76 ± 0.48%; (72 h) 95.6 ± 1.3%.

`Cc1ccccc1C(=O)Nc1ccc(C(=O)N2CCCC(O)c3cc(Cl)ccc32)c(C)c1` (configuration not stated) [Tolvaptan] + CCCCNC(=O)OCC#CI [3-iodo-2-propynyl butylcarbamate (IPBC)]: the growth yield runs as follows: (40 h) 107 ± 2.5%; (72 h) 107.1 ± 0.94%.

Regarding `CN1CCCC(CC2c3ccccc3Sc3ccccc32)C1` (configuration not stated) [Metixene hydrochloride] + CCCCNC(=O)OCC#CI [3-iodo-2-propynyl butylcarbamate (IPBC)], the growth yield (40 h) came to 48.9 ± 2.2% and the growth yield (72 h) is 85.3 ± 2%.

Take `Cc1ncc(CO)c(CO)c1O` [Pyridoxine hydrochloride] + CCCCNC(=O)OCC#CI [3-iodo-2-propynyl butylcarbamate (IPBC)]: the growth yield runs as follows: (40 h) 79.58 ± 0.79%; (72 h) 85.7 ± 2.2%.

`CCN(CC)CCOC(=O)C(Cc1cccc2ccccc12)CC1CCCO1` (configuration not stated) [Nafronyl oxalate] + CCCCNC(=O)OCC#CI [3-iodo-2-propynyl butylcarbamate (IPBC)]: the growth yield amounted to 71.5 ± 1.3% (40 h) and 87.36 ± 0.1% (72 h).

For the molecule `CO[C@H]1/C=C/O[C@@]2(C)Oc3c(C)c(O)c4c(O)c(c(/C=N/N5CCN(C6CCCC6)CC5)c(O)c4c3C2=O)NC(=O)/C(C)=C\C=C\[C@H](C)[C@H](O)[C@@H](C)[C@@H](O)[C@@H](C)[C@H](OC(C)=O)[C@@H]1C` [Rifapentine] + CCCCNC(=O)OCC#CI [3-iodo-2-propynyl butylcarbamate (IPBC)], the growth yield (40 h) stood at 90.2 ± 0.95% and the growth yield (72 h) is 94.5 ± 2.6%.

`NC[C@H]1CC[C@H](C(=O)O)CC1` [Tranexamic acid] + CCCCNC(=O)OCC#CI [3-iodo-2-propynyl butylcarbamate (IPBC)]: the growth yield is, setting by setting: (40 h) 100 ± 3.8%; (72 h) 104 ± 1.1%.

As to `CCC1(c2ccccc2)NC(=O)N(C)C1=O` (configuration not stated) [Mephenytoin] + CCCCNC(=O)OCC#CI [3-iodo-2-propynyl butylcarbamate (IPBC)], the growth yield is, setting by setting: (40 h) 88.5 ± 2.4%; (72 h) 100 ± 9.9%.

As for `CN(C)[C@@H]1C(O)=C(C(N)=O)C(=O)[C@@]2(O)C(O)=C3C(=O)c4c(O)cccc4[C@@](C)(O)[C@H]3C[C@@H]12` [Tetracycline hydrochloride] + CCCCNC(=O)OCC#CI [3-iodo-2-propynyl butylcarbamate (IPBC)], the growth yield reads like this: (40 h) 99.3 ± 11%; (72 h) 96.9 ± 6.3%.

As to `C[N+]1(C)CCC(OC(=O)C(O)(c2ccccc2)C2CCCC2)C1` (configuration not stated) [Glycopyrrolate] + CCCCNC(=O)OCC#CI [3-iodo-2-propynyl butylcarbamate (IPBC)], the growth yield amounted to 101 ± 14% (40 h) and 98.7 ± 8.1% (72 h).

For `O=C1c2c(O)cccc2Cc2cccc(O)c21` [Anthralin] + CCCCNC(=O)OCC#CI [3-iodo-2-propynyl butylcarbamate (IPBC)], the growth yield by setting is: (40 h) 71.8 ± 3.8%; (72 h) 82.4 ± 1.3%.

In the case of `O=C1c2cccc(O)c2C(=O)c2c(O)cccc21` [1,8-Dihydroxyanthraquinone] + CCCCNC(=O)OCC#CI [3-iodo-2-propynyl butylcarbamate (IPBC)], the growth yield by setting is: (40 h) 55.12 ± 0.16%; (72 h) 77.2 ± 1.9%.

As to `O=C1c2c(O)ccc(O)c2C(=O)c2c(NCCNCCO)ccc(NCCNCCO)c21` [Mitoxantrone dihydrochloride] + CCCCNC(=O)OCC#CI [3-iodo-2-propynyl butylcarbamate (IPBC)], the growth yield worked out at 1.27 ± 1.3% (40 h) and 0% (72 h).

As to `CN(C)[C@@H]1C(O)=C(C(N)=O)C(=O)[C@@]2(O)C(O)=C3C(=O)c4c(O)ccc(Cl)c4[C@@H](O)[C@H]3C[C@@H]12` [Demeclocycline hydrochloride] + CCCCNC(=O)OCC#CI [3-iodo-2-propynyl butylcarbamate (IPBC)], the growth yield came to 68.8 ± 2.4% (40 h) and 76.1 ± 1.1% (72 h).

Regarding `CC(C)CC(N(C)C)C1(c2ccc(Cl)cc2)CCC1` (configuration not stated) [Sibutramine hydrochloride] + CCCCNC(=O)OCC#CI [3-iodo-2-propynyl butylcarbamate (IPBC)], the growth yield is, setting by setting: (40 h) 76.7 ± 0.79%; (72 h) 90.82 ± 0.42%.

`CCC[C@H](N[C@@H](C)C(=O)N1[C@H](C(=O)O)C[C@@H]2CCCC[C@@H]21)C(=O)OCC` [Perindopril] + CCCCNC(=O)OCC#CI [3-iodo-2-propynyl butylcarbamate (IPBC)]: the growth yield (40 h) is 98.8 ± 5.1% and the growth yield (72 h) was 97.5 ± 3.1%.

Take `CCCCc1ccc2[nH]c(NC(=O)OC)nc2c1` [Parbendazole] + CCCCNC(=O)OCC#CI [3-iodo-2-propynyl butylcarbamate (IPBC)]: the growth yield by setting is: (40 h) 27 ± 4.1%; (72 h) 80.2 ± 2.2%.

In the case of `CCCSc1ccc2[nH]c(NC(=O)OC)nc2c1` [Albendazole] + CCCCNC(=O)OCC#CI [3-iodo-2-propynyl butylcarbamate (IPBC)], the growth yield by setting is: (40 h) 87.7 ± 8.9%; (72 h) 99.7 ± 2.8%.

Consider `COC(=O)Nc1nc2cc(C(=O)c3ccc(F)cc3)ccc2[nH]1` [Flubendazol] + CCCCNC(=O)OCC#CI [3-iodo-2-propynyl butylcarbamate (IPBC)], for which the growth yield by setting is: (40 h) 86.4 ± 5.4%; (72 h) 91.1 ± 4.9%.

Consider `CCCOc1ccc2[nH]c(NC(=O)OC)nc2c1` [Oxibendazol] + CCCCNC(=O)OCC#CI [3-iodo-2-propynyl butylcarbamate (IPBC)], for which the growth yield (40 h) amounted to 44.6 ± 2.1% and the growth yield (72 h) turned out to be 85 ± 4.8%.

In the case of `COC(=O)Nc1nc2cc(C(=O)c3ccccc3)ccc2[nH]1` [Mebendazole] + CCCCNC(=O)OCC#CI [3-iodo-2-propynyl butylcarbamate (IPBC)], the growth yield is, setting by setting: (40 h) 68 ± 1.9%; (72 h) 89.36 ± 0.63%.

Regarding `COC(=O)Nc1nc2cc([S+]([O-])c3ccccc3)ccc2[nH]1` (configuration not stated) [Oxfendazol] + CCCCNC(=O)OCC#CI [3-iodo-2-propynyl butylcarbamate (IPBC)], the growth yield (40 h) came out at 93.4 ± 6.3% and the growth yield (72 h) turned out to be 98.2 ± 4.2%.

Turning to `N#Cc1cc(NC(=O)C(=O)O)c(Cl)c(NC(=O)C(=O)O)c1` [Lodoxamide] + CCCCNC(=O)OCC#CI [3-iodo-2-propynyl butylcarbamate (IPBC)], the growth yield stood at 114 ± 10% (40 h) and 109 ± 12% (72 h).

On to `C=C(NC(=O)C(=C)NC(=O)c1csc(C2=N[C@@H]3c4csc(n4)[C@H]4NC(=O)c5csc(n5)[C@H]([C@](C)(O)[C@@H](C)O)NC(=O)[C@H]5CSC(=N5)/C(=C/C)NC(=O)[C@H]([C@@H](C)O)NC(=O)c5csc(n5)[C@]3(CC2)NC(=O)[C@H](C)NC(=O)C(=C)NC(=O)[C@H](C)NC(=O)[C@H]([C@@H](C)CC)N[C@@H]2C=Cc3c([C@H](C)O)cc(nc3[C@H]2O)C(=O)O[C@@H]4C)n1)C(N)=O` [Thiostrepton] + CCCCNC(=O)OCC#CI [3-iodo-2-propynyl butylcarbamate (IPBC)], for which the growth yield (40 h) is 101 ± 2.5% and the growth yield (72 h) was found to be 100 ± 1.6%.

In the case of `CNCCC=C1c2ccccc2CCc2ccccc21` [Nortriptyline hydrochloride] + CCCCNC(=O)OCC#CI [3-iodo-2-propynyl butylcarbamate (IPBC)], the growth yield runs as follows: (40 h) 70.5 ± 2.2%; (72 h) 94.28 ± 0.73%.

With `COC(=O)C1=C(C#N)NC(C)=C(C(=O)OC(C)C)C1c1cccc([N+](=O)[O-])c1` (configuration not stated) [Nilvadipine] + CCCCNC(=O)OCC#CI [3-iodo-2-propynyl butylcarbamate (IPBC)], the growth yield reads like this: (40 h) 107.2 ± 0.16%; (72 h) 102 ± 2.5%.

Regarding `Cc1cc(O)c(C(=O)N[C@@H](C(=O)N[C@@H]2C(=O)N3C(C(=O)O)=C(CSc4nnnn4C)CS[C@H]23)c2ccc(O)cc2)cn1` [Cefpiramide] + CCCCNC(=O)OCC#CI [3-iodo-2-propynyl butylcarbamate (IPBC)], the growth yield turned out to be 89.4 ± 2.7% (40 h) and 90.9 ± 1.4% (72 h).

For `CN(C)C/C=C(/c1ccc(Br)cc1)c1cccnc1` [Zimelidine dihydrochloride monohydrate] + CCCCNC(=O)OCC#CI [3-iodo-2-propynyl butylcarbamate (IPBC)], the growth yield runs as follows: (40 h) 77.8 ± 0.95%; (72 h) 93.5 ± 2.1%.

Take `C=C[C@H]1CN2CC[C@H]1C[C@@H]2[C@@H](O)c1ccnc2ccc(OC)cc12` [Quinidine hydrochloride monohydrate] + CCCCNC(=O)OCC#CI [3-iodo-2-propynyl butylcarbamate (IPBC)]: the growth yield reads like this: (40 h) 77.7 ± 7.5%; (72 h) 89.8 ± 6.3%.

In the case of `O=C(c1ccc(F)cc1)C1CCN(CCn2c(=O)[nH]c3ccccc3c2=O)CC1` [Ketanserin tartrate hydrate] + CCCCNC(=O)OCC#CI [3-iodo-2-propynyl butylcarbamate (IPBC)], the growth yield (40 h) was 98.5 ± 8.3% and the growth yield (72 h) was 101 ± 3.2%.

As for `CCNC(=O)CCC/C=C\C[C@@H]1[C@@H](/C=C/[C@@H](O)CCc2ccccc2)[C@H](O)C[C@@H]1O` [Bimatoprost] + CCCCNC(=O)OCC#CI [3-iodo-2-propynyl butylcarbamate (IPBC)], the growth yield by setting is: (40 h) 94.5 ± 5.6%; (72 h) 95.4 ± 4.2%.

Turning to `Cc1nc2n(c(=O)c1CCN1CCC(c3noc4cc(F)ccc34)CC1)CCCC2O` (configuration not stated) [Paliperidone] + CCCCNC(=O)OCC#CI [3-iodo-2-propynyl butylcarbamate (IPBC)], the growth yield runs as follows: (40 h) 82.28 ± 0.32%; (72 h) 90.09 ± 0.32%.

Regarding `Nc1c(Br)cc(Br)cc1CN[C@H]1CC[C@H](O)CC1` [Ambroxol hydrochloride] + CCCCNC(=O)OCC#CI [3-iodo-2-propynyl butylcarbamate (IPBC)], the growth yield (40 h) came out at 73.2 ± 2.1% and the growth yield (72 h) is 88.9 ± 2.5%.

On to `CCOC(=O)OC(C)OC(=O)[C@@H]1N2C(=O)[C@@H](NC(=O)[C@H](N)c3ccccc3)[C@H]2SC1(C)C` (some centres not stated) [Bacampicillin hydrochloride] + CCCCNC(=O)OCC#CI [3-iodo-2-propynyl butylcarbamate (IPBC)], for which the growth yield was found to be 89.1 ± 7.5% (40 h) and 92.3 ± 3.8% (72 h).

`CCN(CC)CC#CCOC(=O)C(O)(c1ccccc1)C1CCCCC1` (configuration not stated) [Oxybutynin chloride] + CCCCNC(=O)OCC#CI [3-iodo-2-propynyl butylcarbamate (IPBC)]: the growth yield by setting is: (40 h) 74.18 ± 0.16%; (72 h) 88.52 ± 0.63%.
